# Many of the other results were omitted from the sample, so hits are more common in it than they were.
# nsP2pro inh: inhibitors of chikungunya virus nsP2 protease. AID 1964107. Potency, µM (titrated, usually from 24.9 µM), inactives show at the top dose activity change, negative = inhibition, hits mostly inhibitors. 31,000 tested, 1.1% active. FRET peptide cleavage, nsP2pro, fluorescence 1 h; further: nearly all actives have a fitted effect of over 60% in size
#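 Enzyme 150 nM, substrate 2.5 uM (both final); Tris-HCl 10 mM pH 8.0 + 0.01% Tween 20; cpd up to 25 uM, 7 pts; 15 min preinc., 1 h RT; fluorescence ex 525/em 598.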
# CHIKV nsP2 cell: inhibits CHIKV nsP2 protease in cells; Potency, µM (highest dose often 51.1 µM), for the others: at the top dose activity change, negative = inhibition, actives largely listed as inhibitors; cell-based CHIKV nsP2 protease reporter assay; 450 tested, 10% active; shares compounds with nsP2pro inh; further: nearly all actives have a fitted effect of over 70% in size
# NSP2 full ctr: inhibits full-length CHIKV NSP2 enzyme; 410 tested, 39% active; shares compounds with nsP2pro inh; Potency, µM (series often up to 50.7 µM), for the others: at the highest dose activity change, negative = inhibition, usual class: inhibitors; Full-length CHIKV NSP2 protease enzymatic counterscreen; further: nearly all actives have a fitted effect of over 65% in size
# Furin counterscr: human furin inhibition, counterscreen for nsP2pro inhibitors; Recombinant human furin enzymatic counterscreen, fluorogenic substrate; shares compounds with nsP2pro inh; 410 tested, 6% active; Potency, µM (doses to about 50.6 µM), for inactives: at the highest dose activity change, negative = inhibition, usual class: inhibitors; AID 1964102
# NS23 peptide cs: selectivity test for CHIKV nsP2 protease inhibitors: endogenous NS2/3 peptide; shares compounds with nsP2pro inh; Purified CHIKV nsP2 protease, endogenous NS2/3 peptide cleavage; Potency, µM (series often up to 51 µM), for inactives: at the highest dose activity change, negative = inhibition, usual class: inhibitors; 410 tested, 34% active; AID 1964103; further: nearly all actives have a fitted effect of over 55% in size
# Papain counter: inhibits papain in a CHIKV nsP2 protease selectivity counterscreen. shares compounds with nsP2pro inh. purified papain protease activity, enzymatic inhibition. Potency, µM (titrated, usually from 51 µM), for the others: at the top dose activity change, negative = inhibition, usual class: inhibitors. 410 tested, 5% active. AID 1964104
# Target sequence (P00784 whole entry, looked up): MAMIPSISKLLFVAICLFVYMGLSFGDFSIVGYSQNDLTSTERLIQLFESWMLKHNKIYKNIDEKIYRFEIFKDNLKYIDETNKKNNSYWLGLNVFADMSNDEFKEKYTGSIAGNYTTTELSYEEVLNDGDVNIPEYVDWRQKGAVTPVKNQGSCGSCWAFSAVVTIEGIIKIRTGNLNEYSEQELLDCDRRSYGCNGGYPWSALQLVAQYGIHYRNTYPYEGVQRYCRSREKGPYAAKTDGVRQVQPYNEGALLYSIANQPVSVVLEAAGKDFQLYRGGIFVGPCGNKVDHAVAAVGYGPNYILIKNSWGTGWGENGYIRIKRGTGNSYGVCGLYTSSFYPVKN
# nsP2pro confirm: CHIKV nsP2 protease inhibition, confirmatory qHTS; Potency, µM (titrated, usually from 25.5 µM), for the others: top-dose activity change, negative = inhibition, usual class: inhibitors; 410 tested, 43% active; CHIKV nsP2 protease enzymatic activity, qHTS; shares compounds with nsP2pro inh; further: nearly all actives have a fitted effect of over 75% in size
# HCV NS3 counter: selectivity counter-screen for CHIKV nsP2 protease inhibitors: HCV NS3/4A; shares compounds with nsP2pro inh; HCV NS3/4A protease biochemical counterscreen; Potency, µM (doses to about 50.9 µM), hits mostly inhibitors; 410 tested, 20% active; AID 1964106; further: nearly all actives have a fitted effect of over 55% in size
# Starred values were filed as active, the others as inactive; i = inactive; u = inconclusive; ! = a repeat was not active; [ ] = remark or other dose. The call rests on the fitted dose curve. On the % scale 0 is the no-effect control and ±100 the full control effect; potency means the concentration at half of the fitted maximal effect.
SMILES,nsP2pro inh,others
CCN(CC)C(=O)[C@@H](C)C1CC[C@@]2(C)CC[C@H](NC(=O)c3ccncc3)[C@@H](C)[C@@H]2[C@H]1O (stereo partly specified),i,
CCN1CCCCC12Cc1ccccc1CN(S(=O)(=O)c1ccccc1)C2 (stereo unspecified),-9%,
CC(C)=CC(=O)N[C@H]1C[C@@H](C(=O)N[C@H](Cc2ccccc2)C(N)=O)N(C(=O)C=C(C)C)C1,-6%[39.2 µM],
N#Cc1ccc(-c2ccc(CNc3ccc(C4CCNCC4)cc3)o2)cc1,-8%,
CCCCC[C@@H](O)CC[C@H]1[C@@H]2Cc3cccc(OCC(=O)O)c3C[C@@H]2C[C@@H]1O,-2%,
Cc1nnsc1C(=O)Nc1ccc(-n2nc(C(F)(F)F)cc2C(F)(F)F)cc1,-19%,
COc1ccc(-c2ncc(CN3CCCC4(C3)CN(C)C(=O)O4)cn2)cc1 (stereo unspecified),-8%,
CN([C@H]1c2cc(OCCCC(F)(F)F)ccc2OC(C)(C)[C@@H]1O)S(C)(=O)=O,-11%,
C=C(C)[C@@H]1CCC2=CC(=O)C[C@@H](C)[C@]2(C)C1,15%,
Cc1ccc(S(=O)(=O)Nc2cnccc2C(=O)Nc2ccc(N3CCOCC3)cc2)cc1,i,
C=C1C(=O)O[C@@H]2C[C@]3(C)[C@@H](CCC(C)=O)[C@@H]3C[C@H]12,17%,
CCOC(=O)Cn1cccc1-c1nc(-c2ccc(OC)cc2)c(-c2ccc(OC)cc2)s1,6.2µM*,CHIKV nsP2 cell=-5%;NSP2 full ctr=u;Furin counterscr=-10%;NS23 peptide cs=-3%;Papain counter=7%;nsP2pro confirm=10%;HCV NS3 counter=i
O=C1C2CC=CCC2C(=O)N1SC(Cl)(Cl)Cl (stereo unspecified),1.8µM*,CHIKV nsP2 cell=u;NSP2 full ctr=2.9µM*;Furin counterscr=-3%;NS23 peptide cs=5.8µM*;Papain counter=-5%;nsP2pro confirm=0.9µM*;HCV NS3 counter=u
O=C(NC1CCNCC1)[C@@H]1CC[C@@H]2CN1C(=O)N2OS(=O)(=O)O,-2%,
Cc1nccn1CC1CCc2c(c3ccccc3n2C)C1=O (stereo unspecified),61%,
O=C1NS(=O)(=O)c2cscc21,-2%,
O=C(O)[C@H]1O[C@@H](Oc2cc3oc(-c4ccc(O)cc4)cc(=O)c3c(O)c2O)[C@H](O)[C@@H](O)[C@@H]1O,-12%,
Cc1ccc(CSc2ncc(Cl)c(C(=O)NCc3ccccc3)n2)cc1,24%,
CC(C)(C)c1ccc(CNC(=S)NCc2ccc(NS(C)(=O)=O)c(F)c2)cc1,-10%,
COc1ccc(-c2nnc(SCC(=O)Nc3c(C)cccc3C)nc2-c2ccc(OC)cc2)cc1,-25%,
O=C(c1cccs1)N1Cc2[nH]cnc2C[C@H]1c1nc(-c2ccc3ccccc3c2)no1,i,
CC(C)CCN1CCC2(COc3ccccc3C(=O)N2)C1 (stereo unspecified),-3%[39.2 µM],
COc1ccc(CNC(=O)c2nc(S(=O)(=O)Cc3ccccc3)ncc2Cl)cc1,6.3µM*!,CHIKV nsP2 cell=3.7µM*!;NSP2 full ctr=16µM*;Furin counterscr=-1%;NS23 peptide cs=8.2µM*;Papain counter=-2%;nsP2pro confirm=5.7µM*;HCV NS3 counter=u
O=C(NCC(=O)N1CCCC1)Nc1ccc2cnccc2c1,0%,
O=C(O)c1cc(O)c2c(c1)C(=O)c1cccc(O)c1C2=O,u,CHIKV nsP2 cell=-12%;NSP2 full ctr=15%;Furin counterscr=5%;NS23 peptide cs=i;Papain counter=u;nsP2pro confirm=22%;HCV NS3 counter=i
SMILES,nsP2pro inh,others
Cc1ccsc1C(=O)N1CCc2nnc([C@@H]3C[C@@H](O)CN3C(C)C)n2CC1,-21%,
CC(=O)O[C@@H]1[C@@H](OC(=O)/C=C/c2ccccc2)[C@H](C)O[C@@H](O[C@H]2[C@@H]3C=CO[C@@H](O[C@@H]4O[C@H](CO)[C@@H](O)[C@H](O)[C@H]4O)[C@@H]3[C@@]3(CO)O[C@@H]23)[C@@H]1OC(C)=O,-10%[10 µM],
COc1ccc(NC(=O)N2C[C@@H]3C[C@H](C2)c2c(NC(=O)CSC)ccc(=O)n2C3)cc1,-2%,
c1ccc(CN(Cc2nc(-c3ccccn3)no2)CC2CC2)cc1,i,
CCOC(=O)/C=C/c1ccc(O)c(OC)c1,-12%,
O=C(Nc1ccc(N2CCN(c3ccc(F)cc3)CC2)c(C(=O)O)c1)c1ccccc1F,u,CHIKV nsP2 cell=13%;NSP2 full ctr=4.1µM*;Furin counterscr=u;NS23 peptide cs=13µM*;Papain counter=-5%;nsP2pro confirm=7.1µM*;HCV NS3 counter=1.3µM*
CCCNC(=O)N[C@@H]1CCC[C@@H](C(=O)NCCOC)CC(=O)N(C)C1,4µM*,CHIKV nsP2 cell=21%;NSP2 full ctr=15µM*;Furin counterscr=u;NS23 peptide cs=24µM*;Papain counter=4%;nsP2pro confirm=4.1µM*;HCV NS3 counter=u
Cc1ccc(-c2nc3cccc(C)n3c2Nc2ccc3c(c2)OCO3)o1,26%,CHIKV nsP2 cell=102%;NSP2 full ctr=-13%;Furin counterscr=-6%;NS23 peptide cs=-12%;Papain counter=-15%;nsP2pro confirm=-6%;HCV NS3 counter=i
CCCNC(=O)C1C(c2ccc(NC(=O)c3ccco3)cc2)OC(=O)N1Cc1ccccc1 (stereo unspecified),-5%,
O=C1C(Cl)=C(N2CCOCC2)C(=O)N1c1ccc(Cl)c(Cl)c1,u,CHIKV nsP2 cell=u;NSP2 full ctr=u;Furin counterscr=-11%[17.3 µM];NS23 peptide cs=u;Papain counter=u;nsP2pro confirm=3.1µM*;HCV NS3 counter=i
COc1ccc(CNc2nc(-c3ccccc3C(F)(F)F)nc3ccccc23)cc1,i,
Cc1cc(C)cc(NC(=S)N[C@H]2CO[C@H]3[C@@H]2OC[C@H]3OC(=O)NC2CCCCC2)c1,-26%[39.2 µM],
O=C(NCc1c(F)cc(F)cc1F)c1cn2c(c(O)c1=O)C(=O)N1C3CCC(C3)OC1C2 (stereo unspecified),38%,
O=C(Nc1ccc2c(c1)N(C1CCCC1)C(=O)c1ccccc1S2)c1ccccc1F,-16%,
COC(=O)c1cncc(NC(=O)c2cccs2)c1,i,
CC(C)N1C[C@@H]2OCC(=O)N(Cc3ccccc3)[C@@H]2C1,-19%[39.2 µM],
CSCCCN1CC[C@@H](NC(=O)c2ccncc2)[C@H](O)C1,-9%,
COc1ccc(/C=C/C(=O)O[C@H]2[C@@H]3C=CO[C@@H](O[C@@H]4O[C@H](CO)[C@@H](O)[C@H](O)[C@H]4O)[C@@H]3[C@@]3(CO)O[C@@H]23)cc1O,42%[10 µM],
O=C1NCCCCCN(C(=O)C2CCC2)[C@H]2CCCC[C@@H]12,i,
